Hits are enriched below; roughly 1.3% of the tested compounds scored in any of these assays.
COUP-TFII inh – inhibitors of human COUP-TFII (NR2F2); P24468; HEK293T NGFI-A luciferase reporter, luminescence; inhibition, % at 8.6 µM; actives 0.7% (n = 370,000);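 active = inhibition above a per-plate cutoff, mean inhibition of test wells between control levels plus 3 SD, cut at about 38% in these data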;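 also: cells cotransfected with COUP-TFII expression vector driving the NGFI-A reporter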
Gli-Sufu block – antagonists of Gli-Sufu signaling; Sufu-KO-LIGHT fibroblasts, Gli luciferase reporter luminescence; inhibition, % at 5 µM; actives 0.74% (n = 340,000);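 active = inhibition above about 55%, limit read from the data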
SRC2 inh – human SRC2 (NCOA2) inhibition; actives 0.17% (n = 370,000); inhibition, % at 9 µM; Q15596; HEK293 GAL4-SRC2 luciferase reporter, luminescence;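 active = inhibition above the mean inhibition of all tested compounds plus 3 SD, set per campaign, cut at about 52% in these data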
NCOA1 inh – inhibits human SRC1 coactivator | inhibition, % at 3.6 µM | actives 0.12% (n = 360,000) | HEK293 GAL4-SRC1 luciferase reporter, luminescence | AID 588354;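 active = inhibition above the campaign mean plus 3 SD, with each screening campaign given its own cutoff, cut at about 60% in these data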
NR5A2 inv ag – NR5A2 inverse agonism in reporter assay; O00482; HEK293T StAR-luciferase reporter, LRH-1 transfected, 24 h; inhibition, % at 3.6 µM; actives 0.13% (n = 360,000);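 active = inhibition above the mean inhibition of all tested compounds plus 3 SD, cut at about 73% in these data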
SRC3 inh – inhibitors of human steroid receptor coactivator 3 (SRC3). Q9Y6Q9. HEK293 GAL4-SRC3 luciferase reporter, luminescence. inhibition, % at 3.6 µM. actives 0.17% (n = 360,000);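 active = inhibition above a per-campaign cutoff, the mean of all compounds plus 3 SD, cut at about 60% in these data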;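 also: higher means less SRC3-driven luciferase light from the GAL4 reporter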
Gli-Sufu confirm – Gli-SUFU antagonism confirmation, single concentration | shares compounds with Gli-Sufu block | Sufu-KO-LIGHT cells, Gli luciferase reporter, luminescence | inhibition, % at 5 µM | actives 40% (n = 2,500);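 active = mean inhibition at 5 µM reaching about 45%, limit read from the data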
SufuKO cytotox – counter-screen for Gli-SUFU antagonists: cytotoxicity | actives 32% (n = 2,500) | shares compounds with Gli-Sufu block | cytotoxicity, % at 5 µM | Sufu-KO-LIGHT cells cytotoxicity, ATP luminescence;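 active = mean cytotoxicity at 5 µM above about 25%, limit read from the data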;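 also: cells exposed to compound overnight for roughly 16 to 18 hours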
Wnt3a cs – Wnt3a reporter inhibition counter-screen; shares compounds with Gli-Sufu block; Wnt-LIGHT cells, Wnt3a-driven luciferase reporter, luminescence; inhibition, % at 6.25 µM; actives 20% (n = 2,500); AID 651995;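 active = mean inhibition above about 25%, limit read from the data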
A number is an active result; 0 = inactive; - = no result shown; ! = not active in a repeat.

SMILES	COUP-TFII inh	Gli-Sufu block	SRC2 inh	NCOA1 inh	NR5A2 inv ag	SRC3 inh	Gli-Sufu confirm	SufuKO cytotox	Wnt3a cs
C=C(C)Cn1c(CN(C)Cc2ccccc2)nc2c1c(=O)n(C)c(=O)n2C	0	58	0	0	0	0	0	38	0
CCCCNCCCOc1ccc(C)cc1Br	0	67.3	0	0	0	0	0	0	0
O=C(Cn1ncc2ccccc21)N1CCN(c2cccc(C(F)(F)F)c2)CC1	0	56	0	0	0	0	0	0	0
COc1ccc(N2CCn3c2nc2c3c(=O)n(CCCc3ccccc3)c(=O)n2C)c(OC)c1	0	0	0	0	0	0	55	35	0
O=c1[nH]c(C2CCN(S(=O)(=O)c3ccc(C(F)(F)F)cc3)CC2)nc2c1nnn2Cc1cccc(F)c1	0	56	0	0	0	0	0	25	0
C/C(=C\c1ccccc1F)C(=O)c1c(C)cc(C)[nH]c1=O	0	0	0	0	0	0	-	-	-
Nc1[nH]c(C(=O)c2ccccc2)c(-c2cccc3ccccc23)c1C(=O)NCc1ccc(F)c(F)c1	0	-	0	-	-	-	-	-	-
CCOC(=O)Nc1ccc2c(c1)N(C(=O)CNC)c1ccccc1CC2	0	0	0	0	0	0	0	0	0
CN1[C@@H](Cc2ccccc2)COc2cccc(N3CCSCC3)c2S1(=O)=O	0	-	0	-	-	-	-	-	-
COc1ccc(-c2nn(-c3ccccc3)cc2C=O)cc1[N+](=O)[O-]	0	55	0	0	0	0	0	33	0
c1ccc(CNc2nc(-c3ccccn3)nc3ccccc23)cc1	0	0	0	0	0	0	-	-	-
CCCCCCCCn1c(=O)c(C(=O)OC)c(N)c2ccccc21	0	67	0	0	0	0	0	0	28
O=C(NC1CCCC1)C1(C(=O)C2CC2)CC(c2ccccc2C(F)(F)F)=NO1 (stereo not drawn)	0	-	0	-	-	-	-	-	-
Cc1nc2ccc(C(=O)N3CCN(C(=O)OCc4ccccc4)CC3)cc2n1C1CCCC1	0	-	0	-	-	-	-	-	-
Cc1ccc(CNC(=O)c2ccc(N3CCC4(CC3)CC(c3cccc(Br)c3)=NO4)c([N+](=O)[O-])c2)cc1	0	0	0	0	0	0	-	-	-
COc1ccc(C=CC(=O)c2ccc(OCc3ccccc3)c(OC)c2)cc1OC	0	-	0	0	0	0	-	-	-
CCC1(O)CC2CN(CCc3c([nH]c4ccccc34)C(C(=O)OC)(c3cc4c(cc3OC)N(C=O)C3C(O)(C(=O)OC)C(OC(C)=O)C5(CC)C=CCN6CCC43C65)C2)C1 (stereo not drawn)	0	0	0	0	0	0	63	65	0
CCCN1CCC(=O)N([C@H](CSc2ccc(OC)cc2)Cc2ccccc2)CC1	0	0	0	0	0	0	48	0	0
COc1cccc(N2CCN(C(=O)C3CCN(S(=O)(=O)c4ccc5c(c4)oc(=O)n5C)CC3)CC2)c1	0	60.9	0	0	0	0	0	0	0
Cc1sc2ncnc(N3CCN(S(=O)(=O)c4ccccc4)CC3)c2c1C	-	60	-	0	0	0	54	26	30
CCOC(=O)CCCNC(=O)OCCCN1CCC2(CCC(c3ccccc3)CC2)C1=O (stereo not drawn)	0	-	0	-	-	-	-	-	-
CCCCC(=O)NC(c1cccc([N+](=O)[O-])c1)c1ccc2cccnc2c1O (stereo not drawn)	0	62	0	0	0	0	-	-	-
CC(CCN1CCC(C(O)(c2ccccc2)c2ccccc2)CC1)Oc1ccc(C#N)c(F)c1 (stereo not drawn)	0	-	0	-	-	-	-	-	-
O=C(NC1CCC1)O[C@H]1CC[C@@]23CCCN2C(=O)CCC[C@H]3C1	0	-	-	-	-	-	-	-	-
CC(=NNc1nc2ccccc2s1)c1ccncn1	0	0	0	0	0	0	71	42	0
SMILES	COUP-TFII inh	Gli-Sufu block	SRC2 inh	NCOA1 inh	NR5A2 inv ag	SRC3 inh	Gli-Sufu confirm	SufuKO cytotox	Wnt3a cs
O=C(Nc1ccc2c(c1)OCCO2)c1ccc(Br)c(S(=O)(=O)N2CCOCC2)c1	0	0	0	0	0	0	-	-	-
O=C(CSc1nc2sc3c(c2c(=O)n1-c1ccccc1)CCCC3)NCc1ccco1	0	64.0	0	0	0	0	0	0	0
COc1cc(C2C3=C(COC3=O)Oc3cc4c(cc32)OCO4)cc(OC)c1O (stereo not drawn)	0	0	0	0	0	0	67	64	0
CCCCC(=O)NC(c1ccc(Cl)cc1)c1ccc2cccnc2c1O (stereo not drawn)	0	89	0	0	84	0	88	37	88
COc1ccccc1CNC(=O)N(CCc1c(C)[nH]c2ccccc12)Cc1cccs1	0	-	0	-	-	-	-	-	-
CCOC(=O)C1(CCOc2ccccc2)CCN(Cc2cccc(F)c2)CC1	0	60	0	0	0	0	0	26	0
CC(C)C[C@@H]1NC(=O)[C@H]2C[C@]3(c4ccccc4)c4ccccc4N[C@H]3N2C1=O	0	-	0	-	-	-	-	-	-
C#CCNC(=O)C[C@H]1C[C@@]2(C(=O)OC)C(=C[C@H](C(C)(C)C)O[C@@H]2C)N(Cc2ccc(Cl)cc2Cl)C1=O	0	-	0	-	-	-	-	-	-
COc1ccc2cc3cc(C(=O)N4CCN(C5CCCCC5)CC4)oc3nc2c1	-	0	-	0	0	0	0	36	0
Cn1c(CNC(=O)c2ccco2)nnc1SCC(=O)Nc1ccc(Cl)cc1	0	97	0	0	0	0	0	0	0
COc1ccc(-n2nc3c(N4CCC(C(=O)NC5CCCCC5)CC4)nnc(C)c3c2C)cc1	-	91	-	0	0	0	0	0	0
CCCCN(CC)Cc1ccc(CNC(=S)Nc2c(C)cc(C)cc2C)o1	0	0	0	0	0	0	-	-	-
CCc1ccc(-c2nc(CN3CCC(C(=O)N4CCN(c5ccccn5)CC4)CC3)c(C)o2)cc1	0	0	0	0	0	0	-	-	-
O=C1C(=Cc2ccc(Cl)cc2)Cc2ccccc21	0	-	0	-	0	-	-	-	-
O=C(Nc1nccs1)C1(C(=O)C2CC2)CC(c2ccccn2)=NO1 (stereo not drawn)	0	-	0	-	-	-	-	-	-
O=C(N/N=C/c1ccncc1)C12CC3CC(CC(C3)C1)C2	0	58	0	0	0	0	0	0	0
O=C(OC12CCCN(C1)/C(=C/c1cccnc1)C2)c1cccc(F)c1 (stereo not drawn)	0	-	0	-	-	-	-	-	-
C=CCOc1ccc(CN(C)c2ccc(S(=O)(=O)N3CCN(C)CC3)cc2[N+](=O)[O-])cc1	0	0	0	0	0	0	-	-	-
O=C(Nc1cccc(F)c1)OCCN1CCCC12CCC(c1ccccc1)CC2 (stereo not drawn)	0	-	-	-	-	-	-	-	-
CCNc1nc(N)c([N+](=O)[O-])c(Nc2cccc(Cl)c2)n1	0	-	-	-	-	-	-	-	-
CCC[C@H]1[C@@H](N(C)CC2CCCCC2)CC[C@@]23CCCN2C(=O)CCC[C@@H]13	0	-	-	-	-	-	-	-	-

Assay outcomes: PubChem BioAssay, several laboratories
